In the library only some 6% were active in any assay of this set; here they are far more common.
D1 potentiator: enhances dopamine response at the human D1 receptor; P21728; HEK293 TREx D1 cells, calcium flux, dopamine EC20 potentiation; potentiation, % at 10 µM; 0.036% of 360,000 active; in the data active = potentiation above about 30%
Target sequence (P21728 whole entry, looked up): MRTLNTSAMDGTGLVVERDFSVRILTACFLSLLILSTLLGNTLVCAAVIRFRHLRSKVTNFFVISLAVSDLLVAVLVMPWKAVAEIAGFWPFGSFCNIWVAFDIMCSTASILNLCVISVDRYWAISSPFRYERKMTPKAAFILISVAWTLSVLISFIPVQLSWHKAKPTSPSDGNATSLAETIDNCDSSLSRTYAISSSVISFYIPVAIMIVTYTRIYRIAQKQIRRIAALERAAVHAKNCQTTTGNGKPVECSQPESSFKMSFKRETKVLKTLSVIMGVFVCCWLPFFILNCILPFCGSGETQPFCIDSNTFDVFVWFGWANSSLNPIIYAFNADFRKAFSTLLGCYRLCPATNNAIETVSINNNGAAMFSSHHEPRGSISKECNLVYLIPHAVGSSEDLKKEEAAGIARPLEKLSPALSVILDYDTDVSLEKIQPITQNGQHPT
D1 antag: antagonists of human D1 dopamine receptor | P21728 | HEK293 TREx D1 cells, calcium flux, dopamine EC80; hits give low values | activity change, negative = inhibition, % at 10 µM | 3.2% of 360,000 active; in the data active = activity change below about -30%
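Using tetracycline-induced force-coupled D1 Hek293 cells and a calcium dye, signals were followed for 180 s after compound, then for 180 s after EC80 dopamine, to detect inhibitors.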
DRD3 antagonist: blocks the human D3 dopamine receptor; D3R cells, DiscoveRx beta-arrestin luminescence, antagonist mode; hits give low values; max response, negative = inhibition, %; P35462; 2.5% of 360,000 active; AID 652054; in the data active = max response below about -50%; inconclusive = no clear call, values can overlap the other calls
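Cells expressing the human receptor were seeded at 1500 cells/well, incubated overnight at 37 degrees C in 5% CO2, then exposed to library compounds with dopamine controls for 90 minutes at 37 degrees C before luminescent detection.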
D1 agonist: activates the human D1 dopamine receptor | P21728 | HEK293 T-REx D1 cells, calcium flux, agonist mode | activation, % at 2 µM | 1% of 360,000 active | AID 504660; in the data active = activation above about 30%
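Tetracycline-induced HEK293 TREx D1 cells, force-coupled to calcium signalling, were dye-loaded with a no-wash calcium kit. Compound was pin-added after a 10 s baseline. Fluorescence was read kinetically at 1 cycle/s for 180 s, with calcium rises flagged as agonism.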
DRD3 agonist: activates the human D3 dopamine receptor. 0.58% of 410,000 active. max activation, %. D3R DiscoveRx beta-arrestin cells, luminescence, 90 min; in the data active = max activation above about 30%
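Cells at 1500/well, incubated overnight, then treated with pinned compounds (dopamine as control) for 90 min at 37 degrees C. DiscoveRx reagent added for 30 - 60 minutes at room temperature; luminescence read.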
Large screens that a line does not name were inactive; ! = not active in a repeat.

CCC(=O)Nc1nnc(/C=C/c2ccc(OC)cc2)s1	D1 antag -48.2
CCCCCNC(=O)C1C(=O)Nc2ccccc2C(=O)N1c1ccc(OC)cc1 (stereo unspecified)	none (no result: D1 potentiator, D1 antag, D1 agonist)
CCOc1ccccc1NC(=O)C1CCN(S(=O)(=O)c2c(C)noc2/C=C/c2ccc(C)cc2)CC1	none (no result: DRD3 antagonist)
Cn1nnc2c(NCCc3ccccc3)ncnc21	none (no result: D1 antag, DRD3 antagonist)
c1cc2c3c(cccc3c1)NC1(CCC3(CC1)Nc1cccc4cccc(c14)N3)N2	D1 antag -40
CC(NC(=O)c1ccc2c(c1)N(Cc1ccc(Cl)cc1)C(=O)c1ccccc1S2=O)c1ccccc1 (stereo unspecified)	D1 antag -35 (no result: DRD3 antagonist)
Cc1ccc(C)c(OCc2nc3ccccc3[nH]2)c1	none
C=CCNCCCCOc1ccc(C)cc1[N+](=O)[O-]	DRD3 antagonist -82
COc1ccc(CCNC(=O)c2c(C)noc2C)cc1	D1 antag -43, DRD3 antagonist -100
CCC(CN)CC(C)CCNCC(O)CNCC(C)CC(CC)CN (stereo unspecified)	none (no result: D1 potentiator, D1 antag, DRD3 antagonist, D1 agonist)
COCCCNC(=O)c1ccc(N2CCCC2)c(NS(=O)(=O)c2ccc(C)cc2)c1	none
CN(CCOc1ccc(Cl)cc1)CC(O)c1ccccc1 (stereo unspecified)	DRD3 antagonist -52, D1 agonist 33
COc1ccc(NCc2nnc(SCC(=O)Nc3nc(-c4ccccc4)cs3)n2-c2ccccc2)cc1	D1 antag -60
CCC1CCC(N2CCN(c3ccc(F)cc3)CC2)CC1 (stereo unspecified)	D1 antag -46
Cc1[nH]c2ccccc2c1SCC(=O)N1CCCCC1	none
Cn1c(=O)c2[nH]c(Cc3cccc4ccccc34)nc2n(C)c1=O	DRD3 agonist 36 (no result: D1 potentiator, D1 antag, D1 agonist)
Cc1ccc(Cl)cc1N1CCN(CC(=O)Nc2ccc(CN3CCCCC3)cc2)CC1	D1 antag -48, DRD3 antagonist -65, D1 agonist 54
Cc1cc2c(cc1C)-n1nnnc1C(N1CCN(CC(=O)NC(C)C)CC1)C(=O)N2 (stereo unspecified)	none (no result: D1 potentiator, D1 antag, D1 agonist)
C/C(=N\NC(=S)NCc1ccccc1)c1ccc(Br)cc1	none
Cc1ccc(CNC(=O)Cn2cc(C(=O)c3ccc(F)cc3)c(=O)c3ccc(C)nc32)cc1	none (no result: DRD3 antagonist)
Cc1ccc(-c2nc(N3CCN(S(=O)(=O)c4ccc(F)cc4)CC3)c3ccc(Cl)cc3n2)cc1	D1 antag -41.4 (no result: DRD3 antagonist, DRD3 agonist)
CCn1cc(C(=O)NC2CCCCCC2)c(=O)c2ccc(C)nc21	none
Cc1ccc(S(=O)(=O)N2CCN(Cc3ccco3)CC2)c(C)c1	D1 potentiator 37.5
CC[n+]1ccc2cc(OC)c(OC)cc2c1Cc1ccc(OC)c(OC)c1	D1 antag -49
O=C(NCCc1ccccc1)C(=O)NCC1OCCCN1S(=O)(=O)c1cc(F)ccc1F (stereo unspecified)	DRD3 antagonist inconclusive
Cc1cc(C)c(S(=O)(=O)Nc2ccc(C(N)=O)cc2)c(C)c1	D1 antag -43
Cc1ccc(Nc2ccc(C(N)=O)cc2[N+](=O)[O-])cc1C	D1 antag -53
CCOC(=O)c1ccccc1NC(=O)Cn1c2ncccc2c(=O)n1-c1ccccc1	none (no result: DRD3 antagonist)
CC(=O)n1cc([C@@H]2C=C(C(=O)N3CCN(Cc4ccccc4)CC3)O[C@H](OCc3ccc(CO)cc3)C2)c2ccccc21	DRD3 antagonist -61
Cc1nc(-c2ccc(F)cc2)sc1CCNC(=O)c1cccs1	D1 antag -64 (no result: DRD3 antagonist)
Cc1cc(C)c2c(-n3cccc3)c(C(=O)NNS(=O)(=O)c3ccccc3)sc2n1	DRD3 antagonist -55 (no result: D1 potentiator, D1 antag, D1 agonist)
Cc1ccc(/C=C2\Oc3cc(OC(=O)N4CCOCC4)ccc3C2=O)cc1	none
COc1ccc(S(=O)(=O)N2CCCCCC2)cc1C(=O)OCC(=O)NC(N)=O	none
O=C(NCCN1CCN(c2ccccc2)CC1)Nc1cccc(Br)c1	D1 antag -45!, DRD3 antagonist -75, D1 agonist 50
c1ccc(-c2nc3ccccc3[nH]2)cc1	DRD3 antagonist -94
CNc1nc(-c2ccc(S(=O)(=O)N3CCCCC3)cc2)cs1	D1 antag -33.3
O=C(CCCN1CCOC(c2ccccc2)C1)c1ccc(F)cc1 (stereo unspecified)	DRD3 antagonist -86
CC(=O)Oc1ccc(C(=O)Nc2cccc(NC(=O)c3ccco3)c2)cc1	DRD3 antagonist -76.1
COc1ccccc1NC(=O)c1ccc(-n2cncn2)nc1	DRD3 agonist 30.7
CCc1nc2ccc(C(=O)N3CCCCC3)cn2c1N(C)CCCc1ccccc1	none (no result: D1 potentiator, D1 antag, D1 agonist)
NC(=NCc1ccccc1)c1cccc([N+](=O)[O-])c1	none
O=C(Nc1ccccc1N1CCCC1)c1ccc([N+](=O)[O-])o1	none
COc1cc2sc3ccc(C#Cc4ccc(N)cc4)cc3c(=O)c2cc1OC	DRD3 agonist 35 (no result: D1 potentiator, D1 antag, D1 agonist)
O=C(COC(=O)c1c2c(nc3ccccc13)/C(=C/c1ccco1)CC2)NC1CCCC1	D1 antag -49
COc1ccc2[nH]cc(CCNC(=O)CCC3CCCCC3)c2c1	D1 antag -42.5
CC1(C(=O)NC2CCN(Cc3ccccc3)CC2)CCN1Cc1cc2ccccc2o1 (stereo unspecified)	DRD3 antagonist -78 (no result: D1 potentiator, D1 antag, D1 agonist)
O=c1c2ccccc2nc(CSc2nnnn2-c2ccccc2)n1-c1ccccc1Cl	D1 antag -35
Cc1cc(C)c2c(n1)nn1c(C)c(CCC(=O)Nc3cccc(C)c3C)c(C)nc21	none (no result: DRD3 antagonist)
S=C(NCc1ccccc1)NCc1ccccc1	D1 antag -52
CN1CCc2c(sc(NC(=O)c3ccc([N+](=O)[O-])o3)c2C(N)=O)C1	DRD3 antagonist -56
O=C(CSC1=NCCN1)Nc1cccc([N+](=O)[O-])c1	DRD3 antagonist -65
Cc1nc(NC(=O)COC(=O)c2cccs2)c(Cl)cc1Cl	none
COc1ccc(OC)c(CN2CCCC(C(=O)N3CCCCC3)C2)c1 (stereo unspecified)	DRD3 antagonist -77.4
COCCCNc1nccn2ccnc12	none (no result: D1 potentiator, D1 antag, D1 agonist)
CCN(CC)CCn1c(NCc2cccc(OC)c2)nc2ccccc21	DRD3 antagonist -86
COCc1[nH][nH]c(=O)c1C=Nc1ccc(Cl)cc1	none
O=C(O)COc1nn(Cc2ccccc2)c2ccccc12	none (no result: D1 potentiator, D1 antag, DRD3 antagonist, D1 agonist)
CCNC(=O)CC1C(=O)N(c2ccccc2)C(=O)N1Cc1ccc(F)cc1 (stereo unspecified)	none (no result: DRD3 antagonist)
N[C@@H](CSSC[C@H](N)C(=O)O)C(=O)O	none (no result: D1 potentiator, D1 antag, DRD3 antagonist, D1 agonist)
O=C(COC(=O)c1cc(=O)[nH]c2ccccc12)Nc1ccccc1F	none (no result: D1 potentiator, D1 antag, D1 agonist)
CN1CCc2cc3c(c4c2[C@H]1[C@H](O)c1ccccc1-4)OCO3	none
COc1ccc(C)cc1Nc1n[n+](-c2ccccc2)c(-c2ccc(N(C)C)cc2)s1	D1 antag -56.8

Screens deposited in PubChem BioAssay by National Center for Advancing Translational Sciences (NCATS).
